Results taken from PubChem BioAssay (Tox21).
Inconclusive results are not listed. Values without a mark were called inactive. The call rests on the fitted dose curve; in most records, active means well fitted cell-killing curve with a large enough effect in the repeat runs; inconclusive means weak or mixed curves; inactive means no such curve, though single readings can be large or run the other way.

Experiment: qHTS assay to identify small molecule antagonists of the peroxisome proliferator-activated receptor delta (PPARd) signaling pathway - cell viability counter screen (AID 743213); further: nearly all actives have a fitted effect of over 50% in size
Conditions: PPARd-bla HEK293H viability, CellTiter-Glo luminescence, 17 h; series mostly up to 62 µM; viability change, negative = cytotoxic: at the top concentration
Text: U.S. Tox21 Program National Center for Advancing Translational Sciences [NCATS] NIH Chemical Genomics Center [NCGC] U.S. Environmental Protection Agency [EPA] National Institutes of Environmental Health Sciences [NIEHS] National Toxicology Program [NTP] U.S. Food and Drug Administration [FDA] Tox21 Assay Overview: The peroxisome proliferator-activated receptors (PPARs) are lipid-activated transcription factors of the nuclear receptor superfamily with three distinct subtypes namely PPAR alpha, PPAR delta (PPARd) and PPAR gamma. All these subtypes heterodimerizes with Retinoid X receptor (RXR) and have different physiological functions. […] To identify the compounds that inhibit PPAR-delta signaling, GeneBLAzer PPAR delta UAS-bla HEK293H cell line (Invitrogen, Carlsbad, CA, USA) containing a beta-lactamase reporter gene under the control of an Upstream Activator Sequence (UAS) was used to screen the Tox21 compound library. The cytotoxicity of the Tox21 compound library against the PPARd-bla cell line was tested in parallel by measuring the cell viability using CellTiter-Glo assay (Promega, Madison, WI) in the same wells.
Tox21 Assay Protocol Summary: PPARd-bla cells were dispensed at 3000 cells/5uL/well in 1536-well black wall/clear bottom plates using a Multidrop Combi (Thermo Fisher Scientific, Waltham, MA) dispenser. After the assay plates were incubated at 37 C and 5% CO2 for 5 h, 23 nL of compounds dissolved in DMSO, positive controls or DMSO only was transferred to the assay plate by a Pintool station (Kalypsys, San Diego, CA), followed by addition of 1ul L165041 (300 nM, final concentration in the wells). The assay plates were incubated at 37 C for 17 h, and then 1 uL of LiveBLAzerTM B/G FRET substrate was added using a Bioraptr Flying Reagent Dispenser (FRD) workstation (Beckman Coulter, Indianapolis, IN, USA). The assay plates were incubated at room temperature for 2 h and fluorescence intensity was measured by an Envision plate reader (PerkinElmer, Shelton, CT). For cell viability readout that measures cytotoxicity, 3 ul/well of CellTiter-Glo reagent was added into the assay plates using a Bioraptr FRD. After 30 min incubation at room temperature, the luminescence intensity in the plates was measured using a ViewLux plate reader (PerkinElmer).
On the % scale 0 is the no-effect control and ±100 the full control effect.

Row | Structure (SMILES) | viability change, negative = cytotoxic
1 | CCCCCCOC(=O)CCCCC | -6.22%
2 | CC(=O)OCC(=O)[C@@]1(OC(C)=O)[C@@H](C)C[C@H]2[C@@H]3C[C@H](F)C4=CC(=O)C=C[C@]4(C)[C@@]3(F)[C@@H](O)C[C@@]21C | 8.83%
3 | CCCCCCC(O)CCOC(C)=O (stereo not given) | 0.773% [at 226 µM]
4 | Cc1ccc2nc(N)[nH]c(=O)c2c1Sc1ccncc1 | 8.23%
5 | O=C1c2ccccc2C(=O)c2c(O)ccc(O)c21 | -1.86%
6 | NC(=O)c1ccccc1[N+](=O)[O-] | -4.22% [at 80.4 µM]
7 | CC(=O)NNC(C)=O | -10.4% [at 80.4 µM]
8 | Cc1cc(CCC(=O)OCCOCCOCCOC(=O)CCc2cc(C)c(O)c(C(C)(C)C)c2)cc(C(C)(C)C)c1O | -1.71%
9 | CC(C(=O)O)c1ccc(C(=O)c2cccs2)cc1 (stereo not given) | -8.94%
10 | O=CNNC=O | -2.18% [at 80.4 µM]
11 | C1=CCC2CC=CC2C1 (stereo not given) | -9.88%
12 | COc1ccc(C(=O)NCc2ccc(OCCN(C)C)cc2)cc1OC | 23.4%
13 | O=C(C(=O)c1ccco1)c1ccco1 | -14% [at 80.4 µM]
14 | O=C(O)CCCc1c[nH]c2ccccc12 | 1.49%
15 | Nc1ccn([C@H]2CS[C@@H](CO)O2)c(=O)n1 | -4.3%
16 | OCC(CO)n1cnc(-c2ccc(F)cc2)c1-c1ccnc(Oc2ccccc2)n1 | -11.3%
17 | COC(OC)OC | 4.32%
18 | CC[C@H]1OC(=O)[C@H](C)[C@@H](O[C@H]2C[C@@](C)(OC)[C@@H](O)[C@H](C)O2)[C@H](C)[C@@H](O[C@@H]2O[C@H](C)C[C@H](N(C)C)[C@H]2O)[C@](C)(O)C[C@@H](C)C(=O)[C@H](C)[C@@H](O)[C@]1(C)O | -11.9%
19 | CC1CCCO1 (stereo not given) | 5.49%
20 | CCOC(=O)c1c(N)sc2c1CCN(Cc1ccccc1)C2 | 0.54%

Row | Structure (SMILES) | viability change, negative = cytotoxic
21 | CC(C)(C)C(O)/C=C/c1ccc2c(c1)OCO2 (stereo not given) | 8.36%
22 | COC(=O)c1sccc1S(N)(=O)=O | 9.21%
23 | CCCCC[C@H](O)/C=C/[C@H]1[C@H](O)CC(=O)[C@@H]1C/C=C\CCCC(=O)O | 3.86%
24 | CCN(CC)c1cccc(O)c1 | 17.6% [at 80.4 µM]
25 | Nc1c(Cl)cc(Cl)cc1[N+](=O)[O-] | -7.89%
26 | c1ccc(CCCc2ccncc2)cc1 | 2.88%
27 | COc1cc(S(=O)(=O)Nc2ccccc2)c(OC)cc1N | 6.62%
28 | CCCCOC(=O)CCCCC(=O)OCCCC | 6.91%
29 | BrC(Br)C(Br)Br | 21.8%
30 | Cc1ccc(NC(=O)N(C)C)cc1NC(=O)N(C)C | -2.2%
31 | CC1CCCC(=O)C1=O (stereo not given) | 4.77%
32 | [Cl][Nd]([Cl])[Cl] | 4.4%
33 | CC(C)CC(O)CC(C)C | -10.7%
34 | CCCCCCCCCCCCCCN(C)C | -13.9% [at 28.9 µM]
35 | COC(=O)CC(C(C)=O)C(=O)OC (stereo not given) | 2.38%
36 | CC(C)c1ccc(C(=O)N=C(N)N)cc1S(C)(=O)=O | 7.7%
37 | CCc1ccc(C)cc1 | -0.426%
38 | O=C(NS(=O)(=O)/C=C/c1ccccc1)c1ccc(F)cc1Cl | -18.9%
39 | SCCc1cnccn1 | -11.2%
40 | CC(=O)C(=O)CC(C)C | 11.6%
